Data reported in publication PMC11062922 (Nature Chemical Biology, 2023).
Read-outs that look alike come from different tables or passages of the source.

How the values were obtained:
Conditions in all cases: read-out: apparent Kd, n = 1
[1] = system: CLK4
[2] = system: FER
[3] = system: FLT4
[4] = compound concentrations:100 nM and 1000 nM (sheet 'Lestaurtinib' of Supplementary Table 1),run:Lestaurtinib_02795_R1,Plate:MR022
[5] = compound concentrations:100 nM and 1000 nM (sheet 'Lestaurtinib' of Supplementary Table 1),run:Lestaurtinib_02795_R2,Plate:MR022
[6] = compound concentrations:100 nM and 1000 nM (sheet 'Lestaurtinib' of Supplementary Table 1),run:Lestaurtinib_02802_R2,Plate:MR029
[7] = compound concentrations:100 nM and 1000 nM (sheet 'Lestaurtinib' of Supplementary Table 1),run:Lestaurtinib_02802_R3,Plate:MR029
[8] = compound concentrations:100 nM and 1000 nM (sheet 'Lestaurtinib' of Supplementary Table 1),run:Lestaurtinib_03172_R3,Plate:MR031
[9] = compound concentrations:100 nM and 1000 nM (sheet 'Lestaurtinib' of Supplementary Table 1),run:Lestaurtinib_03252_R2,Plate:MR032
[10] = compound concentrations:100 nM and 1000 nM (sheet 'Lestaurtinib' of Supplementary Table 1),run:Lestaurtinib_03260_R1,Plate:MR033
[11] = compound concentrations:100 nM and 1000 nM (sheet 'Lestaurtinib' of Supplementary Table 1),run:Lestaurtinib_03260_R2,Plate:MR033
[12] = compound concentrations:100 nM and 1000 nM (sheet 'Lestaurtinib' of Supplementary Table 1),run:Lestaurtinib_03260_R3,Plate:MR033
[13] = compound concentrations:100 nM and 1000 nM (sheet 'Lestaurtinib' of Supplementary Table 1),run:Lestaurtinib_02339_R1,Plate:MR001
[14] = compound concentrations:100 nM and 1000 nM (sheet 'Lestaurtinib' of Supplementary Table 1),run:Lestaurtinib_02339_R2,Plate:MR001
[15] = compound concentrations:100 nM and 1000 nM (sheet 'Lestaurtinib' of Supplementary Table 1),run:Lestaurtinib_02364_R2,Plate:MR002

Substance: Lestaurtinib
- potency estimated from few doses ([1]; compound concentrations:100 nM and 1000 nM (sheet 'Lestaurtinib' of Supplementary Table 1),run:Lestaurtinib_02768_R3,Plate:MR028): 50.7 nM
- potency estimated from few doses [1, 4]: 63.3 nM
- potency estimated from few doses [1, 5]: 42.4 nM
- potency estimated from few doses [1, 6]: 62.9 nM
- potency estimated from few doses [1, 7]: 42.9 nM
- potency estimated from few doses ([1]; compound concentrations:100 nM and 1000 nM (sheet 'Lestaurtinib' of Supplementary Table 1),run:Lestaurtinib_02896_R1,Plate:MR030): 45.2 nM
- potency estimated from few doses ([1]; compound concentrations:100 nM and 1000 nM (sheet 'Lestaurtinib' of Supplementary Table 1),run:Lestaurtinib_02896_R2,Plate:MR030): 44.9 nM
- potency estimated from few doses [1, 8]: 82.5 nM
- potency estimated from few doses [1, 9]: 38.7 nM
- potency estimated from few doses [1, 10]: 95 nM
- potency estimated from few doses [1, 11]: 130 nM
- potency estimated from few doses [1, 12]: 60.5 nM
- potency estimated from few doses [2, 13]: 361 nM
- potency estimated from few doses [2, 14]: 254 nM
- potency estimated from few doses ([2]; compound concentrations:100 nM and 1000 nM (sheet 'Lestaurtinib' of Supplementary Table 1),run:Lestaurtinib_02339_R3,Plate:MR001): 336 nM
- potency estimated from few doses ([2]; compound concentrations:100 nM and 1000 nM (sheet 'Lestaurtinib' of Supplementary Table 1),run:Lestaurtinib_02364_R1,Plate:MR002): 298 nM
- potency estimated from few doses [2, 15]: 396 nM
- potency estimated from few doses ([2]; compound concentrations:100 nM and 1000 nM (sheet 'Lestaurtinib' of Supplementary Table 1),run:Lestaurtinib_02367_R1,Plate:MR003): 327 nM
- potency estimated from few doses ([2]; compound concentrations:100 nM and 1000 nM (sheet 'Lestaurtinib' of Supplementary Table 1),run:Lestaurtinib_02367_R2,Plate:MR003): 319 nM
- potency estimated from few doses ([2]; compound concentrations:100 nM and 1000 nM (sheet 'Lestaurtinib' of Supplementary Table 1),run:Lestaurtinib_02367_R3,Plate:MR003): 310 nM
- potency estimated from few doses ([2]; compound concentrations:100 nM and 1000 nM (sheet 'Lestaurtinib' of Supplementary Table 1),run:Lestaurtinib_02381_R1,Plate:MR004): 385 nM
- potency estimated from few doses ([2]; compound concentrations:100 nM and 1000 nM (sheet 'Lestaurtinib' of Supplementary Table 1),run:Lestaurtinib_02381_R2,Plate:MR004): 362 nM
- potency estimated from few doses ([2]; compound concentrations:100 nM and 1000 nM (sheet 'Lestaurtinib' of Supplementary Table 1),run:Lestaurtinib_02381_R3,Plate:MR004): 336 nM
- potency estimated from few doses ([2]; compound concentrations:100 nM and 1000 nM (sheet 'Lestaurtinib' of Supplementary Table 1),run:Lestaurtinib_02407_R3,Plate:MR005): 459 nM
- potency estimated from few doses ([2]; compound concentrations:100 nM and 1000 nM (sheet 'Lestaurtinib' of Supplementary Table 1),run:Lestaurtinib_02422_R3,Plate:MR006): 307 nM
- potency estimated from few doses ([2]; compound concentrations:100 nM and 1000 nM (sheet 'Lestaurtinib' of Supplementary Table 1),run:Lestaurtinib_02437_R2,Plate:MR007): 347 nM
- potency estimated from few doses ([2]; compound concentrations:100 nM and 1000 nM (sheet 'Lestaurtinib' of Supplementary Table 1),run:Lestaurtinib_02437_R3,Plate:MR007): 30.6 nM
- potency estimated from few doses ([2]; compound concentrations:100 nM and 1000 nM (sheet 'Lestaurtinib' of Supplementary Table 1),run:Lestaurtinib_02438_R1,Plate:MR008): 352 nM
- potency estimated from few doses ([2]; compound concentrations:100 nM and 1000 nM (sheet 'Lestaurtinib' of Supplementary Table 1),run:Lestaurtinib_02438_R2,Plate:MR008): 345 nM
- potency estimated from few doses ([2]; compound concentrations:100 nM and 1000 nM (sheet 'Lestaurtinib' of Supplementary Table 1),run:Lestaurtinib_02438_R3,Plate:MR008): 356 nM
- potency estimated from few doses ([2]; compound concentrations:100 nM and 1000 nM (sheet 'Lestaurtinib' of Supplementary Table 1),run:Lestaurtinib_02443_R1,Plate:MR009): 347 nM
- potency estimated from few doses ([2]; compound concentrations:100 nM and 1000 nM (sheet 'Lestaurtinib' of Supplementary Table 1),run:Lestaurtinib_02443_R2,Plate:MR009): 358 nM
- potency estimated from few doses ([2]; compound concentrations:100 nM and 1000 nM (sheet 'Lestaurtinib' of Supplementary Table 1),run:Lestaurtinib_02473_R2,Plate:MR010): 343 nM
- potency estimated from few doses ([2]; compound concentrations:100 nM and 1000 nM (sheet 'Lestaurtinib' of Supplementary Table 1),run:Lestaurtinib_02482_R1,Plate:MR011): 406 nM
- potency estimated from few doses ([2]; compound concentrations:100 nM and 1000 nM (sheet 'Lestaurtinib' of Supplementary Table 1),run:Lestaurtinib_02482_R2,Plate:MR011): 336 nM
- potency estimated from few doses ([2]; compound concentrations:100 nM and 1000 nM (sheet 'Lestaurtinib' of Supplementary Table 1),run:Lestaurtinib_02487_R1,Plate:MR012): 221 nM
- potency estimated from few doses ([2]; compound concentrations:100 nM and 1000 nM (sheet 'Lestaurtinib' of Supplementary Table 1),run:Lestaurtinib_02496_R1,Plate:MR013): 306 nM
- potency estimated from few doses ([2]; compound concentrations:100 nM and 1000 nM (sheet 'Lestaurtinib' of Supplementary Table 1),run:Lestaurtinib_02566_R1,Plate:MR014): 269 nM
- potency estimated from few doses ([2]; compound concentrations:100 nM and 1000 nM (sheet 'Lestaurtinib' of Supplementary Table 1),run:Lestaurtinib_02572_R2,Plate:MR015): 259 nM
- potency estimated from few doses ([2]; compound concentrations:100 nM and 1000 nM (sheet 'Lestaurtinib' of Supplementary Table 1),run:Lestaurtinib_02572_R3,Plate:MR015): 447 nM
- potency estimated from few doses ([2]; compound concentrations:100 nM and 1000 nM (sheet 'Lestaurtinib' of Supplementary Table 1),run:Lestaurtinib_02584_R1,Plate:MR017): 332 nM
- potency estimated from few doses ([2]; compound concentrations:100 nM and 1000 nM (sheet 'Lestaurtinib' of Supplementary Table 1),run:Lestaurtinib_02584_R3,Plate:MR017): 351 nM
- potency estimated from few doses ([2]; compound concentrations:100 nM and 1000 nM (sheet 'Lestaurtinib' of Supplementary Table 1),run:Lestaurtinib_02601_R2,Plate:MR018): 394 nM
- potency estimated from few doses ([2]; compound concentrations:100 nM and 1000 nM (sheet 'Lestaurtinib' of Supplementary Table 1),run:Lestaurtinib_02601_R3,Plate:MR018): 42.4 nM
- potency estimated from few doses ([2]; compound concentrations:100 nM and 1000 nM (sheet 'Lestaurtinib' of Supplementary Table 1),run:Lestaurtinib_02606_R2,Plate:MR019): 83.6 nM
- potency estimated from few doses ([2]; compound concentrations:100 nM and 1000 nM (sheet 'Lestaurtinib' of Supplementary Table 1),run:Lestaurtinib_02606_R3,Plate:MR019): 355 nM
- potency estimated from few doses ([2]; compound concentrations:100 nM and 1000 nM (sheet 'Lestaurtinib' of Supplementary Table 1),run:Lestaurtinib_02624_R3,Plate:MR020): 365 nM
- potency estimated from few doses ([2]; compound concentrations:100 nM and 1000 nM (sheet 'Lestaurtinib' of Supplementary Table 1),run:Lestaurtinib_02724_R2,Plate:MR021): 436 nM
- potency estimated from few doses ([2]; compound concentrations:100 nM and 1000 nM (sheet 'Lestaurtinib' of Supplementary Table 1),run:Lestaurtinib_02748_R1,Plate:MR024): 268 nM
- potency estimated from few doses ([2]; compound concentrations:100 nM and 1000 nM (sheet 'Lestaurtinib' of Supplementary Table 1),run:Lestaurtinib_02748_R3,Plate:MR024): 278 nM
- potency estimated from few doses ([2]; compound concentrations:100 nM and 1000 nM (sheet 'Lestaurtinib' of Supplementary Table 1),run:Lestaurtinib_02752_R1,Plate:MR025): 356 nM
- potency estimated from few doses ([2]; compound concentrations:100 nM and 1000 nM (sheet 'Lestaurtinib' of Supplementary Table 1),run:Lestaurtinib_02752_R2,Plate:MR025): 297 nM
- potency estimated from few doses ([2]; compound concentrations:100 nM and 1000 nM (sheet 'Lestaurtinib' of Supplementary Table 1),run:Lestaurtinib_02752_R3,Plate:MR025): 327 nM
- potency estimated from few doses ([2]; compound concentrations:100 nM and 1000 nM (sheet 'Lestaurtinib' of Supplementary Table 1),run:Lestaurtinib_02765_R1,Plate:MR026): 564 nM
- potency estimated from few doses ([2]; compound concentrations:100 nM and 1000 nM (sheet 'Lestaurtinib' of Supplementary Table 1),run:Lestaurtinib_02765_R2,Plate:MR026): 481 nM
- potency estimated from few doses ([2]; compound concentrations:100 nM and 1000 nM (sheet 'Lestaurtinib' of Supplementary Table 1),run:Lestaurtinib_02765_R3,Plate:MR026): 549 nM
- potency estimated from few doses ([2]; compound concentrations:100 nM and 1000 nM (sheet 'Lestaurtinib' of Supplementary Table 1),run:Lestaurtinib_02766_R1,Plate:MR027): 277 nM
- potency estimated from few doses ([2]; compound concentrations:100 nM and 1000 nM (sheet 'Lestaurtinib' of Supplementary Table 1),run:Lestaurtinib_02766_R2,Plate:MR027): 25.3 nM
- potency estimated from few doses ([2]; compound concentrations:100 nM and 1000 nM (sheet 'Lestaurtinib' of Supplementary Table 1),run:Lestaurtinib_02766_R3,Plate:MR027): 321 nM
- potency estimated from few doses [2, 4]: 454 nM
- potency estimated from few doses [2, 5]: 356 nM
- potency estimated from few doses ([2]; compound concentrations:100 nM and 1000 nM (sheet 'Lestaurtinib' of Supplementary Table 1),run:Lestaurtinib_02795_R3,Plate:MR022): 372 nM
- potency estimated from few doses [2, 6]: 296 nM
- potency estimated from few doses [2, 7]: 12.4 nM
- potency estimated from few doses ([2]; compound concentrations:100 nM and 1000 nM (sheet 'Lestaurtinib' of Supplementary Table 1),run:Lestaurtinib_03172_R2,Plate:MR031): 386 nM
- potency estimated from few doses [2, 8]: 315 nM
- potency estimated from few doses [2, 9]: 25 nM
- potency estimated from few doses [2, 10]: 469 nM
- potency estimated from few doses [2, 11]: 487 nM
- potency estimated from few doses [2, 12]: 351 nM
- potency estimated from few doses [3, 13]: 345 nM
- potency estimated from few doses [3, 14]: 300 nM
- potency estimated from few doses [3, 15]: 289 nM
